# Measurements taken from PubChem BioAssay (EPA / NIEHS).
# Where “and” joins values, the source holds several entries; their conditions need not be identical. Equal entries are not always repeated. Records with an inconclusive call do not appear. The source holds several records for some structures; these can differ, active in one and inactive in another. Calls of active or inactive are those of the source. How the source made its calls: active means hit-call score of the fitted dose curve at least 0.9, where 1 is the maximum; inconclusive means response in the unintended direction; inactive means score below 0.9.
# Tests used:
# [1] = molecular target: Retinoic acid receptor alpha (Homo sapiens) (UniProt P10276); assay: NVS_NR_hRARa_Agonist: NovaScreen (NVS) Nuclear Receptor Binding Assay for human Retinoic Acid Alpha Receptor Agonism (RAR) (AID 2283361)
# Summary of the method: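 TR-FRET signal, 2 h post-dosing; cell-free extracted protein; DMSO = baseline, positive fitting direction; 25 uM single-point duplicate, then concentration series for actives.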
# [2] = molecular target: human Thyroid Receptor Alpha (TRa), THRA (gene 7067) (UniProt P10827); assay: NVS_NR_hTRa_Antagonist: NovaScreen (NVS) Nuclear Receptor Binding Assay for human Thyroid Receptor Alpha Antagonism (TRa) (AID 2283362);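 further: activity is loss of signal relative to DMSO baseline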
# Summary of the method: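 In this biochemical format, receptor protein is dosed with chemical and read after 1 hour via AlphaLISA. Decreases from the DMSO baseline indicate antagonist activity; screening used 25 uM in duplicate before concentration-response confirmation.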
# [3] = molecular target: Retinoic acid receptor alpha (Homo sapiens) (UniProt P10276); assay: NVS_NR_hRAR_Antagonist: NovaScreen (NVS) Nuclear Receptor Binding Assay for human Retinoic Acid Alpha Receptor Antagonism (RAR) (AID 2283358)
# Summary of the method: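 Read-out: time-resolved FRET binding signal, 2 h post-dose, cell-free extracted protein. Antagonism scored as signal loss versus DMSO negative control. Primary single-concentration screen at 25 uM in duplicate; concentration series for actives.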
# [4] = molecular target: Estrogen receptor (Homo sapiens) + Estrogen receptor beta (Homo sapiens) (UniProt P03372+Q92731); assay: OT_ER_ERaERb_1440: Odyssey Thera (OT) 24-hour HEK293T Protein-Complementation Assay for Estrogen Receptor-alpha/-beta Homodimer (AID 2283356);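 further: heteromer of ER alpha and ER beta binding domains; hits raise reporter fluorescence and both agonists and antagonists give an increase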
# Summary of the method: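 24 h exposure; HEK293T PCA cells with ERα/ERβ LBD fragments; signal rise in nuclear or whole-cell fluorescence over vehicle.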
# [5] = molecular target: Estrogen receptor beta (Homo sapiens) (UniProt Q92731); assay: OT_ER_ERbERb_0480: Odyssey Thera (OT) 8-hour HEK293T Protein-Complementation Assay for Estrogen Receptor-beta/-beta Homodimer (AID 2283357);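 further: active means signal gain over DMSO baseline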
# Summary of the method: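 Homodimerization of ER-beta LBD measured by protein-fragment complementation in HEK293T; 8 h dosing; fixed, Draq5 counterstain; fluorescence intensity gain over DMSO baseline, positive fitting direction; laser scanning cytometry.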
# [6] = molecular target: human Peroxisome Proliferator-activated Receptor alpha (PPARa), PPARA (gene 5465) (UniProt Q07869); assay: NVS_NR_hPPARa: NovaScreen (NVS) Nuclear Receptor Binding Assay for human Peroxisome Proliferator-activated Receptor alpha (PPARa) (AID 2283359);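 further: activity means loss of TR-FRET signal versus DMSO baseline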
# Summary of the method: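 TR-FRET signal measured at 1 h post-dosing; loss-of-signal versus DMSO negative control taken as activity. Extracted gene-protein, cell-free format. Initial single-point duplicates at 25 uM, then concentration-response retests.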
# PGR (gene 5241) = PGR (gene 5241) (UniProt P06401); assay: NVS_NR_hPR: NovaScreen (NVS) Nuclear Receptor Binding Assay for human Progestron Receptor (PR) (AID 2283360);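 further: active means loss of bound radioligand signal versus DMSO baseline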
# Summary of the method: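 Radioligand competition binding on receptor extracted from T47D cells, read by scintillation counting 18 h after dosing. Loss of signal versus DMSO; primary screen in duplicate at 25 uM, actives followed in concentration series.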
# [7] = molecular target: Nuclear receptor subfamily 1 group I member 2 (Homo sapiens) (UniProt O75469); assay: NVS_NR_hPXR: NovaScreen (NVS) Nuclear Receptor Binding Assay for human Pregnane X Receptor (PXR) (AID 2283365);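 further: a drop in FRET signal versus DMSO baseline means the compound binds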
# Summary of the method: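 Read-out: TR-FRET, human PXR, 2 h post-dosing, cell-free. Loss of signal vs DMSO taken as binding activity; 25 uM primary, concentration series secondary.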
# Retinoic acid receptor alpha (Homo sapiens), sequence (P10276 whole entry, looked up): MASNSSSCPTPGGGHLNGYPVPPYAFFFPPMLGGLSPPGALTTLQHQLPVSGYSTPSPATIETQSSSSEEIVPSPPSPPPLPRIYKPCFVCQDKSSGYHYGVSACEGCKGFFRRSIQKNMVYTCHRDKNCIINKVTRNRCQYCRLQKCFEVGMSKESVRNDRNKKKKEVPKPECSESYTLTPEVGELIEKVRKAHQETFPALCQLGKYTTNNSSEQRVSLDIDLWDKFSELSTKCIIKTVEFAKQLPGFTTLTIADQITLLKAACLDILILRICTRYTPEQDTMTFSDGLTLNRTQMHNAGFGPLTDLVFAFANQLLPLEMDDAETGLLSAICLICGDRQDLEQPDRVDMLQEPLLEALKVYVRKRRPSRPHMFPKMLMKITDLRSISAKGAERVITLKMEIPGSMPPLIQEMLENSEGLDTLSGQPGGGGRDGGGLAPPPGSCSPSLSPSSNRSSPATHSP
# human Thyroid Receptor Alpha (TRa), THRA (gene 7067), sequence (P10827 whole entry, looked up): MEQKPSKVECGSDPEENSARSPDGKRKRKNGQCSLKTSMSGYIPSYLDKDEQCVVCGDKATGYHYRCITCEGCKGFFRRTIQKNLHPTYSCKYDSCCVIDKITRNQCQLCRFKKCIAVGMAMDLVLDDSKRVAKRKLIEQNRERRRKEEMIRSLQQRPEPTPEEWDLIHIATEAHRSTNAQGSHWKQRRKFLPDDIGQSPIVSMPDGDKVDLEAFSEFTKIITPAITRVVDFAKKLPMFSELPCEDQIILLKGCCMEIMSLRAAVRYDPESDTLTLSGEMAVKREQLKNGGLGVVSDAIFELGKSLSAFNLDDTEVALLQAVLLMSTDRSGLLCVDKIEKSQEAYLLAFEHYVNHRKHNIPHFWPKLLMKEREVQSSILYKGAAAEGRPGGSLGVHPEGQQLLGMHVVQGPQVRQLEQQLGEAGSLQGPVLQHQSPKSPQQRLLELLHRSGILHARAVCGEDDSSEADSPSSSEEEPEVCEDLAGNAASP
# Estrogen receptor (Homo sapiens) + Estrogen receptor beta (Homo sapiens), sequence (P03372 whole entry, looked up, the tested form may be a part): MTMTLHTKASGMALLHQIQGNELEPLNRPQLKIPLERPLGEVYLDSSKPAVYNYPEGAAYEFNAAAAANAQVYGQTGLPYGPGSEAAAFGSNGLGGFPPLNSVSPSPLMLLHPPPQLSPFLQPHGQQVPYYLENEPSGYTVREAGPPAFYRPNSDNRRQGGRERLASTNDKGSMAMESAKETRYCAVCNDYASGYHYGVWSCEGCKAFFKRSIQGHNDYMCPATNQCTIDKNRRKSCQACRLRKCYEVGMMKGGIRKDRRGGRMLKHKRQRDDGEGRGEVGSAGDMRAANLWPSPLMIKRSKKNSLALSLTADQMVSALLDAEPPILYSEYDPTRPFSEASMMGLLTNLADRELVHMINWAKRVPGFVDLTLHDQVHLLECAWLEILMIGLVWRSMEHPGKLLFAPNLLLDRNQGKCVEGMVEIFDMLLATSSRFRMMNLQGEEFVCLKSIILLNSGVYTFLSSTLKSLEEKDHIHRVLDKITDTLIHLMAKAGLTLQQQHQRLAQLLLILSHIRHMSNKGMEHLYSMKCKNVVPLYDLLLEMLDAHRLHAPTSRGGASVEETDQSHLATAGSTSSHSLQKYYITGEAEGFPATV
# Estrogen receptor (Homo sapiens) + Estrogen receptor beta (Homo sapiens), sequence (Q92731 whole entry, looked up, the tested form may be a part): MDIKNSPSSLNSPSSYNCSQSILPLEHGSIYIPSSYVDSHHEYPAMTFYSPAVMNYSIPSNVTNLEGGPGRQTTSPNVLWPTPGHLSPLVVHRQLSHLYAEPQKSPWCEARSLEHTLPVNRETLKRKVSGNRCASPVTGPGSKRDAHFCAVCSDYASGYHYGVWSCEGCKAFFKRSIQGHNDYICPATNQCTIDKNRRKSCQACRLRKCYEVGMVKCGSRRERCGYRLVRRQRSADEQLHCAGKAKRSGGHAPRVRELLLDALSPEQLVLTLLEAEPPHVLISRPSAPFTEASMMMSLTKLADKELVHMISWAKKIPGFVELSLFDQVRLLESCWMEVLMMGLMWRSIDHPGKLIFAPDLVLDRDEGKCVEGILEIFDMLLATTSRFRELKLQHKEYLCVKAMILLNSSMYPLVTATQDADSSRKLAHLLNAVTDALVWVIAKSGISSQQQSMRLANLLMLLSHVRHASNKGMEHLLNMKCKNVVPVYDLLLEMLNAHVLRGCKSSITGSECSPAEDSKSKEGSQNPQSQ
# human Peroxisome Proliferator-activated Receptor alpha (PPARa), PPARA (gene 5465), sequence (Q07869 whole entry, looked up): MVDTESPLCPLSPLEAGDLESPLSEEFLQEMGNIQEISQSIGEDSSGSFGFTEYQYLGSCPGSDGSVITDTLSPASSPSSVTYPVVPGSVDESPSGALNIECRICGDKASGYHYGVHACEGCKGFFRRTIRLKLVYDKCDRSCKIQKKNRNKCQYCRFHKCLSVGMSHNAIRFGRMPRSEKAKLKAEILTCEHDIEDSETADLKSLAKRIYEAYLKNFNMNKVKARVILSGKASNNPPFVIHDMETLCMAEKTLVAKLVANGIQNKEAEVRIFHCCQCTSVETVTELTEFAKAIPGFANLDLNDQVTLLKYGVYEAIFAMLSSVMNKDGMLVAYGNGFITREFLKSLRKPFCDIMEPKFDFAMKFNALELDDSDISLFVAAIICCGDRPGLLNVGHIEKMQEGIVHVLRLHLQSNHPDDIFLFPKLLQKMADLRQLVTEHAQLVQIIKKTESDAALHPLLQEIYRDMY
# Estrogen receptor beta (Homo sapiens), sequence (Q92731 whole entry, looked up, the tested form may be a part): as the sequence (Q92731 whole entry, looked up, the tested form may be a part) above
# Nuclear receptor subfamily 1 group I member 2 (Homo sapiens), sequence (O75469 whole entry, looked up): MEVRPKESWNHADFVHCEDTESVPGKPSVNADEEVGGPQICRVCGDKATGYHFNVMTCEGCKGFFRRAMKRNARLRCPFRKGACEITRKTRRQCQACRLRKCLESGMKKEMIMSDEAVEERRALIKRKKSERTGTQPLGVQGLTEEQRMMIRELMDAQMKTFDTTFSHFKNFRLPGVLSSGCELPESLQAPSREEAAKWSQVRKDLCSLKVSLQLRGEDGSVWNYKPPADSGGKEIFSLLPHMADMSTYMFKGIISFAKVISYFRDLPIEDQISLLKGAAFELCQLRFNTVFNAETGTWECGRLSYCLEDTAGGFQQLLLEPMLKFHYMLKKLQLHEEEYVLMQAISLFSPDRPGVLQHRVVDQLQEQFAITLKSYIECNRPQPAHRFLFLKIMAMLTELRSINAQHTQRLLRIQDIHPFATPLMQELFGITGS
# PGR (gene 5241), sequence (P06401 whole entry, looked up): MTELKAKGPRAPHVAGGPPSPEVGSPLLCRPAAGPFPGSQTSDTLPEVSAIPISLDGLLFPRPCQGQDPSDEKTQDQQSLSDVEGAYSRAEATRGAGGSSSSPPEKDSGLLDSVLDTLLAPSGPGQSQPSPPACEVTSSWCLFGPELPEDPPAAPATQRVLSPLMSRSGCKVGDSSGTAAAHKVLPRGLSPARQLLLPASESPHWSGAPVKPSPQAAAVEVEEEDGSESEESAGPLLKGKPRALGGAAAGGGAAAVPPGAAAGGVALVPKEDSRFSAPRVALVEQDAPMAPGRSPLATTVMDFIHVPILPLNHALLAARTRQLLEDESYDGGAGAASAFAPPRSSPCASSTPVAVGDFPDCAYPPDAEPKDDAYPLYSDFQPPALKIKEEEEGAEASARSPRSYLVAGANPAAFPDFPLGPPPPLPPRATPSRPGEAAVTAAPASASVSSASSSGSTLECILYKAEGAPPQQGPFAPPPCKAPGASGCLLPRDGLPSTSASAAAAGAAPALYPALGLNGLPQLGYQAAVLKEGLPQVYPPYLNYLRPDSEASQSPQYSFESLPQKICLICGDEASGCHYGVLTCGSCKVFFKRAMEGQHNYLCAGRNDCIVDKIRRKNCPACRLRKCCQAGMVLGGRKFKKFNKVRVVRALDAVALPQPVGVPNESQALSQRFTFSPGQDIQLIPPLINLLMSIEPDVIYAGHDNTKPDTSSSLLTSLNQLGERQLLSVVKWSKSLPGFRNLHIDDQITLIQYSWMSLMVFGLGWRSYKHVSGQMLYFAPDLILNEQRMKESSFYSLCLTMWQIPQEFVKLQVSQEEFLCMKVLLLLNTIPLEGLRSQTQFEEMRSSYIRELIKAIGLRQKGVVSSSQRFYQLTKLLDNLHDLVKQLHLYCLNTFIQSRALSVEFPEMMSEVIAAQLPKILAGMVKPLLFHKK
compound,measurement,setting,value
O=C(c1ccc(O)cc1O)c1ccc(O)cc1O,AC50,[1],25 µM (active) and 33.4 µM (active)
same,outcome,[1],inactive
S=C(S)NCCNC(=S)S.[Mn+2].[S-]C([S-])=NCCN=C([S-])[S-].[Zn+2],AC50,[2],7.34 µM (active)
CCCN(CCC)C(=O)SCC,outcome,[2],inactive
COC(=O)c1ccc(CNS(C)(=O)=O)cc1S(=O)(=O)NC(=O)Nc1nc(OC)cc(OC)n1,outcome,[3],inactive
COc1c(Cl)ccc(Cl)c1C(=O)O,outcome,[4],inactive
same,outcome,[5],inactive
CC(C)CCCCCCc1ccc(O)cc1,AC50,[4],2.25 µM (active) and 2.44 µM (active)
same,AC50,[5],836 nM (active) and 1.48 µM (active) and 1.04 µM (active)
same,outcome,[6],inactive
CCCCCOC(=O)COc1cc(N2C(=O)C3=C(CCCC3)C2=O)c(F)cc1Cl,outcome,[4],inactive
same,outcome,[3],inactive
CCCCC(CC)COC(=O)c1ccccc1C(=O)O (centres undefined),outcome,[5],inactive
same,outcome,[2],inactive
c1ccc(Nc2ccccc2)cc1,AC50,[5],50.8 µM (active)
same,outcome,PGR (gene 5241),inactive
N[C@@H](Cc1cc(I)c(Oc2ccc(O)c(I)c2)c(I)c1)C(=O)O,AC50,[6],27.3 µM (active) and 20 µM (active)
same,outcome,[6],inactive
same,outcome,[7],inactive
CCC(C)OC(=O)N1CCCCC1CCO (centres undefined),outcome,[5],inactive
CCCN(CCC)c1c([N+](=O)[O-])cc(C(F)(F)F)c(N)c1[N+](=O)[O-],outcome,[4],inactive
same,outcome,[5],inactive
same,outcome,[3],inactive
CC(=O)S[C@@H]1CC2=CC(=O)CC[C@]2(C)[C@H]2CC[C@@]3(C)[C@@H](CC[C@@]34CCC(=O)O4)[C@H]12,outcome,[4],inactive
same,outcome,[5],inactive
same,outcome,[2],inactive
same,AC50,[7],25 µM (active)
same,outcome,[7],inactive
COCCO,AC50,[7],3.84 µM (active)
